Compound activity as filed in PubChem BioAssay.
A selection: hits, their analogues and other compounds. The true share with any hit is near 3.5%.
MITF primary: MITF inhibitors, primary screen, biochemical, AlphaScreen, human | Microphthalmia-associated transcription factor (Homo sapiens), O75030 | actives 0.91% (n = 650,000) | inhibition, % at 2.6 µM | AID 1259374, 2018 | AlphaScreen MITF homodimerization, bead proximity signal; in the data active = inhibition above about 50%;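 note: 0% = vehicle wells with protein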
TEAD-YAP block: TEAD-YAP interaction inhibition, primary screen, TEAD-YAP interaction inhibitor project, luminescence, HEK-TIYL cells; TEAD-Gal4/YAP UAS-luciferase luminescence; inhibition, % at 9.12 µM; actives 1.4% (n = 640,000); in the data active = inhibition above about 32%;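 note: 0% = median of test compound wells and 100% = reference inhibitor wells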
FBW7 activator: FBW7 E3 ligase activators, primary screen, biochemical, AlphaScreen, human. AlphaScreen FBW7–phospho-cyclin E peptide binding, activator screen. normalized activity (activation), % at 26.1 µM. actives 0.13% (n = 650,000). AID 1259310, 2017; in the data active = normalized activity above about 1.9%;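 note: purified mutant Fbw7 with reduced substrate affinity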
Target sequence (Q969H0 whole entry, looked up): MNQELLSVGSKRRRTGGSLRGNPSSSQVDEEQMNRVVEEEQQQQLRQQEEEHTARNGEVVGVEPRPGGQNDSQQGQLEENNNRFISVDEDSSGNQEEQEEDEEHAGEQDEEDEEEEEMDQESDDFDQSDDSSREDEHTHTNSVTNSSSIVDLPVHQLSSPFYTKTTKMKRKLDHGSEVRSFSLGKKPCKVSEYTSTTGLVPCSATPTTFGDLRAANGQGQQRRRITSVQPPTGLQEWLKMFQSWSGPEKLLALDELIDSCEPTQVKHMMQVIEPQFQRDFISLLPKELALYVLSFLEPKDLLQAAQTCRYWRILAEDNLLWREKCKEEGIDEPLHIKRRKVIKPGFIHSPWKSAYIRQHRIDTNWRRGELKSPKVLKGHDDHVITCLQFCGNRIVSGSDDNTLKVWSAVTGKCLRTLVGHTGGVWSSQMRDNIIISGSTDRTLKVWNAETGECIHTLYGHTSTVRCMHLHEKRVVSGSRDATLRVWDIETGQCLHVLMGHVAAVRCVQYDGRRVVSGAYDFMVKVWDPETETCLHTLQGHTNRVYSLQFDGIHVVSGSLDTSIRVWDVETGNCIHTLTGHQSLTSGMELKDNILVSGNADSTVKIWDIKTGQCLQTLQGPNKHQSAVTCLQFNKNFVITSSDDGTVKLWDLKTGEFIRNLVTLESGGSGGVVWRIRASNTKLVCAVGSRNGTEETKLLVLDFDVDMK
GPR151 activ: activators of human GPR151, primary screen, cell-based, PathHunter beta-arrestin, luminescence | actives 1% (n = 650,000) | activation, % at 11.2 µM | PathHunter beta-arrestin GPR151 cells | G-protein coupled receptor 151 (Homo sapiens), Q8TDV0; in the data active = activation above about 4.9%;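 note: 0% = median of compound wells and 100% = cells with positive control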
MITF confirm: MITF inhibitors, retest of hits, confirmation, biochemical, AlphaScreen, triplicate; shares compounds with MITF primary; AlphaScreen MITF homodimerization, biotin/His-MITF beads; inhibition, % at 2.6 µM; actives 16% (n = 4,700);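 active = inhibition above a cutoff derived from the DMSO control wells, cut at about 28% in these data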;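 note: 0% = MITF dimer wells with DMSO only; inhibitors lower the bead chemiluminescence by keeping MITF from dimerizing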
AlphaScreen DR: AlphaScreen optical interference compounds, dose response, counter-screen, biochemical, HTS; shares compounds with MITF primary; AlphaScreen optical interference counterscreen, cell-free; IC50, µM; actives 6% (n = 480); call rule not given here
AS interf ctr: AlphaScreen optical interference compounds, counter-screen for MITF inhibitor project, biochemical, triplicate | inhibition, % at 2.6 µM | actives 7.6% (n = 4,700) | shares compounds with MITF primary | LysRS AlphaScreen counterscreen, signal interference | AID 1259376, 2018;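 active = inhibition above a cutoff derived from the DMSO control wells, cut at about 30% in these data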
Numbers without * were called inactive; · = no result shown.

SMILES | MITF primary | TEAD-YAP block | FBW7 activator | GPR151 activ | MITF confirm | AS interf ctr | others
O=C(CSc1nnc(-c2c[nH]c3ccccc23)n1-c1ccc(F)cc1)N1CCOCC1 | 6 | 0 | 0 | 0 | · | ·
Cc1ccc2cccc(OS(=O)(=O)c3ccccc3[N+](=O)[O-])c2n1 | 10 | -11 | 1 | 0 | · | ·
CC1CCCC(NC(=O)CN(C)S(=O)(=O)c2cccc3cccnc23)C1C (centres undefined) | 64* | -4 | 1 | 0 | 10 | 10
O=C1OC(c2cccc([N+](=O)[O-])c2)=N/C1=C\c1ccc(OCc2ccccc2)cc1 | 64* | 14 | 0 | 0 | 37* | 16
COc1cc(CN2CCN(C(=O)c3ccc(F)cc3)CC2)cc(OC)c1O | 53* | 0 | 0 | 0 | -5 | 2
COc1ccc(CN2CCN(C(=O)c3cccnc3)CC2)cc1Br | 60* | 9 | 0 | 0 | -6 | -9
CCSc1ccccc1C(=O)NCc1ccc2c(c1)OCO2 | 75* | 10 | 0 | -1 | 8 | 17
COCCNC(=O)COC(=O)c1cc(-c2ccco2)nc2ccccc12 | 72* | 2 | 0 | 1 | 69* | -9 | AlphaScreen DR=>6.6
O=C(CNCCc1ccccc1)NCc1ccc2c(c1)OCO2 | 73* | -1 | 1 | 0 | 9 | 14
Brc1ccc(CN2CCC(N3CCCCC3)CC2)cc1 | 42 | -8 | 0 | -1 | · | ·
COc1cccc(=O)c2c(C)n(-c3cccc([N+](=O)[O-])c3)c(C)c12 | 2 | 0 | 1 | -1 | · | ·
CCCCCC(=O)CC[C@@H]1[C@@H](C/C=C\CCCC(=O)O)[C@@H](O)C[C@@H]1O | 56* | · | · | -2 | 0 | 12
O=C(CNc1ccc(I)cc1)N/N=C/c1ccc([N+](=O)[O-])cc1 | -1 | 0 | 0 | 1 | · | ·
COC(=O)c1c(NC(=O)COc2ccccc2[N+](=O)[O-])sc2c1CCCC2 | 13 | 1 | 0 | 1 | · | ·
Cn1c(SCc2ccccc2)nnc1C1CCCN1C(=O)C1CCCO1 (centres undefined) | 4 | 8 | 0 | -1 | · | ·
COc1ccc(CN2CCN(C3CCCC(C)C3)CC2)c(OC)c1OC (centres undefined) | 54* | -6 | 0 | 2 | 9 | 13
O=[N+]([O-])c1cccc(CN2CCN(c3ccccn3)CC2)c1 | 51* | -2 | 1 | 1 | 4 | -2
COc1ccc2c(c1)N(C(N)=S)C(C)(C)C=C2C | 90* | 12 | -1 | 1 | 73* | 57*
Brc1ccc(CN2CCN(Cc3cccnc3)CC2)cc1 | 84* | -4 | 0 | 4 | 1 | 9
N#Cc1c(NC(=O)CC(=O)CSc2ncnc3sc4c(c23)CCC4)sc2c1CCCC2 | 10 | -1 | 1 | -1 | · | ·
COc1cccc(CN2CCN(C(=O)c3ccncc3)CC2)c1 | 81* | 0 | 0 | 0 | 26 | -15
COCCNC(=S)NCCNc1nc2ccc(OC)cc2cc1C#N | 19 | 4 | 0 | -1 | · | ·
CCCCOC(=O)Nc1nnc(C(C)C)s1 | 13 | -58 | 0 | 0 | · | ·
Cc1cc(Cl)c(OCCCN2CCN(C)CC2)c(Br)c1 | 65* | -6 | 0 | 0 | -4 | -6
O=C(c1cccc([N+](=O)[O-])c1)N1CCN(c2cccc(Cl)c2)CC1 | 8 | 13 | 0 | 1 | · | ·
SMILES | MITF primary | TEAD-YAP block | FBW7 activator | GPR151 activ | MITF confirm | AS interf ctr | others
C/C(=N\NC(=O)c1cc(N)cc([N+](=O)[O-])c1)c1ccc(NC(=O)c2ccccc2)cc1 | 1 | -25 | 0 | -1 | · | ·
COCCNc1oc(-c2ccccc2)nc1S(=O)(=O)c1ccc(Cl)cc1 | 4 | -2 | -1 | -1 | · | ·
OC(CNCCN1CCOCC1)COC1CCCc2ccccc21 (centres undefined) | 73* | 7 | 0 | 0 | 13 | 15
COc1cc(CN2CCN(Cc3cc(OC)c(OC)c(OC)c3)CC2)c([N+](=O)[O-])cc1OC | 58* | -4 | 0 | 0 | 15 | 18
Cc1cccc(-c2noc(COc3ccc(C)c(C)c3)n2)c1 | -6 | 0 | 0 | 0 | · | ·
CN1CCN(CC(=O)Nc2c3c(nc4ccccc24)CCCC3)CC1 | 60* | 2 | 0 | 1 | 4 | 13
CCCn1cc(S(=O)(=O)c2ccc(F)cc2)c(=O)c2cc(C)ccc21 | 6 | -6 | 0 | -2 | · | ·
CN(CC1COc2ccccc2O1)C(=O)c1ccc2[nH]c(=O)c(=O)[nH]c2c1 (centres undefined) | 16 | -16 | 0 | -1 | · | ·
COc1cccc(CN2CCN(Cc3ccc(OC)c(OC)c3OC)CC2)c1 | 66* | 6 | 0 | 0 | 3 | 14
COc1cc(CN(C)CCN(C)C)cc(OC)c1O | 55* | 3 | 0 | 1 | -3 | -4
Fc1cccc(-c2nn(CN3CCOCC3)c(=S)n2-c2ccccc2)c1 | 17 | 7 | 0 | 0 | · | ·
CCOC(=O)c1sc(NC(=O)c2nn3c(c2Cl)NC(c2cccs2)CC3C(F)(F)F)c(C(=O)OCC)c1C (centres undefined) | 68* | -9 | 0 | 2 | -9 | -8
O=C1N/C(=C/c2cccn2-c2ccccc2)C(=O)N1Cc1ccccc1F | 55* | 13 | 0 | -1 | 3 | 0
COc1ccc(C)cc1NS(=O)(=O)c1ccc2c(c1)CCC(=O)N2 | 73* | 3 | 0 | -1 | 62* | -3 | AlphaScreen DR=>6.5
O=C(/C=C/c1ccco1)Nc1cccc(C(=O)N2CCCCC2)c1 | 8 | -4 | 0 | 0 | · | ·
COCCNC(=O)c1ccc(-c2cccc(Cl)c2Cl)nc1NCC1CC1 | 4 | -8 | 0 | 0 | · | ·
[O-]/[N+](=C\c1ccc(F)cc1)c1ccccc1 | -1 | 6 | 0 | -1 | · | ·
COc1ccc(OC)c(CN(C)CCc2ccccn2)c1 | 40 | -1 | 0 | 3 | · | ·
CC(C)c1cccc(C(C)C)c1NC(=O)CNCCO | 53* | -1 | 0 | 0 | 4 | 4
C=CCc1ccccc1OCCOCCNCCCOC | 58* | 12 | 0 | 0 | -11 | -5
O=C(c1ccc(-c2ccccc2)cc1)N1CCN(Cc2ccccc2C(F)(F)F)CC1 | 65* | -11 | 0 | 1 | 2 | 4
Cc1ccc(-n2cc(CN3CCN4C(=O)[C@H]([C@@H](C)OCc5ccccc5)NC(=O)[C@H]4C3)cn2)cc1 | -4 | 2 | 0 | -1 | · | ·
C=CCc1ccccc1OCCOCCN1CCN(C)CC1 | 60* | 0 | 0 | 0 | -1 | 13
Cc1ccc(N2C(=O)CC(Nc3ccc(N4CCOCC4)cc3)C2=O)cc1 (centres undefined) | 9 | 4 | 0 | -2 | · | ·
COc1cc(-c2[nH]nc3c2C(c2ccccc2Cl)C(C#N)=C(N)O3)cc(OC)c1OC (centres undefined) | -3 | 16 | 0 | -1 | · | ·
CC1CCCC(N2CCN(C(=O)c3cccs3)CC2)C1 (centres undefined) | 53* | 3 | 1 | 0 | -6 | -2
